# In paper PMC9574860, “Chemical Toolkit for PARK7: Potent, Selective, and High-Throughput” (Journal of Medicinal Chemistry, 2022):
# Out of some 7,900 compounds screened, about 400 (5.1%) showed an effect of 50% or more. This is one part of a sample in which strong results are shown more often than they occur.
# Biological target: Parkinson's disease protein 7 (PARK7/DJ1) (human, UniProt Q99497)
# Experiment: primary screen, percent inhibition; read as competition with a fluorescent probe by fluorescence polarization; higher = more effect of the substance
# Settings: 100 µM
# Procedure, shortened: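 Fluorescence-polarization probe displacement (JYQ-107, 20 nM final, 2 h) after 2 h preincubation of PARK7 (0.2 μM final) with each fragment at 100 μM final. Read-out ex/em 480/520 nm; remaining activity derived from FP signal loss relative to reference controls.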
# Chain of Parkinson's disease protein 7 (PARK7/DJ1) (Q99497 whole entry, looked up): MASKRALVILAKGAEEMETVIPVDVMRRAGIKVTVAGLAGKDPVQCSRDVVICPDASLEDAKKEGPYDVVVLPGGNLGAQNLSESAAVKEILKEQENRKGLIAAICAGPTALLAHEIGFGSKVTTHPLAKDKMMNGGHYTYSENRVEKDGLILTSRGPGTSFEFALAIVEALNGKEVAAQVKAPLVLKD
row,SMILES,Inhibition % [%]
1,C=CC(=O)N1CCCC(c2nnc3n2CCC3)C1 (stereo not shown),5.59
2,C=CC(=O)Nc1cn(C)nc1C1CC1,10
3,CC1(C)OB(Cc2cc(F)cc(F)c2)OC1(C)C,6.97
4,C=CC(=O)N1CC(=O)NC2CCCCC21 (stereo not shown),24.2
5,CN(C)CCc1ccc(B(O)O)cc1.Cl,2.57
6,O=S(=O)(Oc1ccccc1C(F)(F)F)c1c[nH]cn1,10.4
7,COC(=O)c1cc([N+](=O)[O-])cc(B2OC(C)(C)C(C)(C)O2)c1C,12.9
8,O=C(CCl)Nc1ccc(SC(F)F)cc1,100
9,Cc1nccn1CC1CCCN1c1ccc(C#N)nc1 (stereo not shown),0.293
10,O=C1CCC(CN2CCc3[nH]c4ccc(F)cc4c3C2)O1 (stereo not shown),21.1
11,O=C(CCl)Nc1ccc2c(c1)OCCO2,55
12,C=CC(=O)N1CCCC1C (stereo not shown),7.71
13,O=C(CCl)c1ccc2c(c1)CCN(C(=O)C(F)(F)F)C2,2.68
14,O=C(Cc1ccc(S(=O)(=O)F)cc1)Nc1ccccc1Cl,12.8
15,CC1CC1C(=O)N1CCOC(CS(=O)(=O)F)C1 (stereo not shown),11.8
16,CN(Cc1cnn(C)c1)C(=O)CCl.Cl,20.6
17,N#Cc1ncn(CCOc2ccccc2Cl)n1,8.15
18,O=C(CCl)N(c1ccccc1)C1CCS(=O)(=O)C1 (stereo not shown),5.5
19,COC(=O)c1ccc(Oc2ccc(C#N)nc2)cc1,6.29
20,N#Cc1nc(N2CC[C@H](O)C2)ccc1Cl,9.73
21,CS(=O)(=O)N1CCCc2cc(C(=O)CCl)ccc21,76.4
22,Cc1cc(C#N)cc(C(=O)O)n1,4.24
23,C=CC(=O)N1CCC(c2ncc(C)s2)CC1,1.87
24,CC1CCC2(CC1)NC(=O)N(CC=CCl)C2=O (stereo not shown),-0.501
25,COC(=O)C1CC(S(=O)(=O)F)CN1C(=O)C1CCOCC1 (stereo not shown),9.64
26,O=S(=O)(F)c1cccc(S(=O)(=O)Nc2ncccn2)c1,16.8

row,SMILES,Inhibition % [%]
1,Cc1ccn(S(=O)(=O)c2ccc(F)c(C)c2)n1,6.8
2,CCOC(=O)c1ccc(NC(=O)CCl)cc1,56.5
3,Cc1n[nH]c(S)nc1=O,2.15
4,C=CC(=O)N(C)CC(=O)Nc1cc(C)on1,7.52
5,Cc1oncc1C(=O)CCl,40.2
6,Cc1cc(C(=O)CCl)c(C)n1-c1ccc(F)cn1,5.68
7,Cc1nnc(S)c(C#N)c1C,53.3
8,Cc1ccccc1CCNC(=O)Cn1cnc(C#N)n1,4.99
9,O=c1[nH]c(Cc2ccncc2)no1,6.48
10,O=C1CN(C(=O)CCl)CCN1,62.6
11,C=CC(=O)N1CCC[C@H]1C(=O)NC,4.18
12,C=CC(=O)Nc1ccc(=O)n(C)c1,54.1
13,Cc1cc(C)cc(NC(=O)CN2CCSC2=O)c1,5
14,O=C(NCc1ccc2c(c1)OCO2)n1ccnc1,99.9
15,Clc1ccc(Cl)c(OCC2CO2)c1 (stereo not shown),5.37
16,COc1ccc(CN2CCN(C(=O)CCl)CC2)cc1.Cl,10.6
17,Cc1nc(SC2CC(C)OC2=O)nc(C)c1C (stereo not shown),3.23
18,O=C(CCl)Nc1ccc(OC(F)F)cc1,82.8
19,C=CC(=O)N1CCC(c2cc3ccccc3[nH]2)C1 (stereo not shown),13.2
20,CC(=O)Nc1ccc(S(=O)(=O)F)cc1,15.8
21,C=CC(=O)N1CCCC(C(=O)Nc2nc(C)cs2)C1 (stereo not shown),5.32
22,CN(c1cnn(C)c1)S(=O)(=O)c1ccccc1S(=O)(=O)F,98.1
23,CC1(C)OB(c2cccc(N)c2)OC1(C)C,12.8
24,C=CC(=O)Nc1c(C)nn(C(C)C)c1C,0.88
25,O=C(CCl)Nc1ccon1,14.8
26,CCN(CC)S(=O)(=O)c1cccc(NC(=O)CCl)c1,22.5

row,SMILES,Inhibition % [%]
1,c1cc(OCC2CO2)c2cc[nH]c2c1 (stereo not shown),-2.42
2,COc1c(C)cc(S(=O)(=O)n2nc(C)cc2C)c(C)c1C,7.42
3,CCc1noc(CC)c1CNCc1ccccc1B(O)O,2.29
4,O=C(CCl)c1ccc(N2CCOC2=O)cc1,24.5
5,C=CC(=O)NCC1=CCOCC1,6.41
6,CC(=O)Nc1c(C)cc(C)c(C(=O)CCl)c1C,14
7,CCN(CC)S(=O)(=O)c1ccc(NC(=O)CCl)cc1,90.5
8,Cc1nc(C=CC(=O)N2CCc3sccc3C2)cs1,4.01
9,O=C(CCl)c1cn(-c2ccc(F)cc2)nn1,5.02
10,COc1cc(F)ccc1N1CCN(C2CCOC2=O)CC1 (stereo not shown),7.6
11,O=C(CCl)Nc1ccc(F)cc1F,23.9
12,CCCc1cc(NC(=O)CCl)n(-c2ccccc2)n1,31.6
13,CCC(C)c1ccccc1NC(=O)CCl (stereo not shown),16.8
14,O=C(CN1C(=O)CCC1=O)c1ccccc1F,9.1
15,Cc1nc(C)c(C(=O)CCl)o1,95.2
16,CC(C)N1CCN(c2oc(-c3ccco3)nc2C#N)CC1,10
17,Cn1cc(S(=O)(=O)Oc2cnc3ccccc3c2)cn1,6.55
18,O=C(CCl)Nc1cccc2ncccc12,40.3
19,N#CC1CC2(CC(=O)N2)C1 (stereo not shown),5.93
20,Cn1c(S)nc2ccccc2c1=O,3.7
21,O=C(CCl)N1CCN(c2ccccc2[N+](=O)[O-])CC1,80.7
22,Cc1ccc2cccc(OC(=O)N3CCCC3)c2n1,13.5
23,C=CCNC(=O)C(C#N)=Cc1cccc(O)c1,4.34
24,Sc1nc2ccccc2nc1S,8.25
25,Cc1ccc(NS(=O)(=O)CCCS(=O)(=O)F)nc1,80.1
26,O=C1CCC(=O)N1CC(=O)N1CCCc2ccccc21,10.8

row,SMILES,Inhibition % [%]
1,O=C(Cn1ncc2ccccc21)Nc1cccc(S(=O)(=O)F)c1,94.6
2,O=C(CCl)Nc1ccc(S(=O)(=O)N2CCCCC2)cc1,92.7
3,C=CC(=O)N1Cc2ccccc2OC(C)(C)C1,13.6
4,Cc1nc(C#N)c(N)nc1Cl,10.2
5,O=C(CCl)NCCc1ccc(Cl)cc1,41.2
6,COc1cc2c(B3OC(C)(C)C(C)(C)O3)cn(C)c2cn1,6.59
7,Cc1n[nH]c(C)c1CNc1ccc(Cl)c(C#N)n1,1.98
8,C=CC(=O)N[C@H](C(=O)O)c1ccccc1,3.77
9,CN(CCN1C(=O)CCC1=O)Cc1nc2c(s1)CCCC2,9.47
10,O=C(CCl)N1CCN(Cc2ccc3c(c2)OCCO3)CC1,15.8
11,C=CC(=O)N1CCCCC1CS(C)(=O)=O (stereo not shown),5.69
12,CN(CC12CC3CC(CC(C3)C1)C2)C(=O)CCl,9.71
13,OB(O)C1CCN(Cc2cc(-c3ccccn3)n[nH]2)C1 (stereo not shown),29.8
14,O=C(c1cccc(S(=O)(=O)F)c1)N1CCCn2ncc(C3CC3)c21,6.74
15,COCCNC(=O)C(C#N)=Cc1c(Cl)cccc1Cl,2.17
16,CC(CC(O)c1ccccc1)NC(=O)c1cccnc1S (stereo not shown),5.61
17,Cc1ccn(S(=O)(=O)c2ccc(C(C)(C)C)cc2)n1,4.34
18,CC1(C)OB(c2ccc(N)cc2)OC1(C)C,5.89
19,CC1(C)OB(c2cccc3occc23)OC1(C)C,10.2
20,N#CC(=Cc1ccc(N)cc1)C(N)=O,8.09
21,Cn1ncc(C(F)(F)F)c1B1OC(C)(C)C(C)(C)O1,8.08
22,Cc1nn(C)c(Cl)c1C=CC(=O)N1CCNC(C)C1.Cl (stereo not shown),11
23,CNC(=O)CNS(=O)(=O)C=Cc1ccc(Cl)cc1,0.98
24,C=CC(=O)N(C1CC1)C1CCS(=O)(=O)C1 (stereo not shown),10.3
25,CC1CC(N2CCc3c(nc(C4CC4)n3C)C2)C(=O)O1 (stereo not shown),5.37
26,C=CC(=O)NC1CCCC1C(=O)NC (stereo not shown),9

row,SMILES,Inhibition % [%]
1,CC1CC(N2CCN(C)c3ccccc3C2)C(=O)O1 (stereo not shown),0.987
2,Cn1ncnc1NS(=O)(=O)c1ccc(S(=O)(=O)F)cc1,5.71
3,O=C(CCl)Nc1ccc2c(c1)NC(=O)CO2,32.7
4,CC(c1ccc(Cl)cc1)N(C)C(=O)CCl (stereo not shown),98
5,CS(=O)(=O)Nc1ccc(C(=O)CCl)cc1,75.1
6,COc1cc(S(=O)(=O)F)c(Cl)cc1C(=O)O,97.8
7,O=c1[nH]c(-c2ccc(S(=O)(=O)F)cc2)nc2ccccc12,13
8,O=C(O)c1csc(C(=O)CCl)c1,102
9,C=CC(=O)NC(c1ccco1)C(C)(C)C (stereo not shown),7.05
10,C=CC(=O)N1CCc2ccc(C(=O)O)cc2CC1,4.84
11,O=C(CCl)Nc1nncs1,4.4
12,O=C(CCCl)N1CCc2sccc2C1,33.2
13,O=C(NCC12CCCN1CCC2)c1cccc(S(=O)(=O)F)c1,86.4
14,C=CC(=O)N(C)CC(=O)N1CCOCC1,16.7
15,O=C(C1CCOCC1)N1CCC(S(=O)(=O)F)C1 (stereo not shown),19.5
16,O=C(O)CC1(CS)CC1,80.8
17,CS(=O)(=O)c1ccc(C(=O)CCl)cc1,87.3
18,O=S(=O)(C=Cc1ccccc1)Nc1ccc(F)c(F)c1,1.18
19,O=c1[nH]c(-c2ccc(S(=O)(=O)F)cc2)nc2sc3c(c12)CCC3,15.9
20,C=CC(=O)Nc1ccc2nc(C3CC3)oc2c1,11.6
21,Cc1cc(C)n(CCCNc2ccnc(C#N)c2)n1,3.45
22,O=C(CCl)Nc1cccc(C(=O)O)c1,13.2
23,Cl.NCc1cc(=O)[nH]c(S)n1,27.5
